From PubChem BioAssay AID463173 (ICCB-Longwood Screening Facility, Harvard Medical School, 2010)
The whole screen tested about 52,000 compounds, of which about 1,700 (3.3%) were called active. No stated cut-off is given here; in the data, active means survival mostly below about 52% (no sharp cut-off); inactive means mostly above about 56%. The full list was thinned out, with actives kept by preference.

test system: Wild type; assay: S. aureus survival, RN4220 and DeltatarO strains – OD600, teichoic acid synthesis inhibitors, primary screen (AID 463173); details: S. aureus RN4220 wild type/DeltatarO growth, OD600, 18 h, active compounds read low, screened at 18.75 µg/mL (by protocol)

Structure (SMILES) | survival
c1ccc(C(c2cccs2)c2c[nH]c3ccccc23)cc1 (centres undefined) | 17% (inactive)
Cc1ccc(SCC(=O)Nc2ccc3oc(-c4cccc(C)c4)nc3c2)cc1 | 96% (inactive)
COc1ccccc1C(=O)CC1(O)C(=O)N(CC(N)=O)c2ccccc21 (centres undefined) | 65% (inactive)
Cc1ccc(C)c(NC(=O)CCn2nc(C)c3c(C)n(-c4ccccc4)nc3c2=O)c1 | 10% (active)
CC(NCc1ccc2c(c1)OCO2)C(=O)NC1CCCCC1 (centres undefined) | 103% (inactive)
CCCN(CCC)CCCNC(=O)c1cc2c(-c3ccc(Cl)cc3)nn(C)c2s1 | 95% (inactive)
Cc1cc(C)c(C#N)c(N2CCN(c3cccc(C)c3C)CC2)n1 | 109% (inactive)
O=C(Nc1ccc2oc(-c3ccncc3)nc2c1)c1ccccc1Cl | 73% (inactive)
Cc1cc(C)cc(NC(=O)C2CCN(S(=O)(=O)c3cccc(-c4noc(C)n4)c3)CC2)c1 | -6% (active)
COc1ccc(C)cc1S(=O)(=O)Nc1cccc(-c2ccc(N3CCC(C)CC3)nn2)c1 | -4% (active)
COC(=O)C(C)Sc1nc2c([nH]c3ccccc32)c(=O)n1-c1ccc(OC)cc1 (centres undefined) | 75% (inactive)
CCn1c(C(=O)NCc2ccccc2)cc2sc(Cl)cc21 | 2% (active)
Cc1ccc(NS(=O)(=O)c2ccc3[nH]c4c(c3c2)CCCCC4)cc1 | 84% (inactive)
CCOC(=O)Cn1c(=O)n(CC2CCCO2)c2nc(-c3ccc(C(C)C)cc3)nc(C(N)=O)c21 (centres undefined) | 1% (active)
Cc1cccc(OC(C)C(=O)Nc2nonc2-c2ccc(Br)cc2)c1C (centres undefined) | 94% (inactive)
Cc1ccccc1C(=O)Nc1sc2c(c1C(=O)O)CCC(C(C)(C)C)C2 (centres undefined) | 6% (active)
O=C(Cn1c(SCC(=O)Nc2ccc(F)cc2)nc2ccccc21)NCc1ccc(F)cc1 | 63% (inactive)
Cc1nn(C(=O)c2cccc([N+](=O)[O-])c2C)c(C)c1S(=O)(=O)N1CCCCCC1 | -4% (active)
CCN(CC)/C(=N/OCc1ccc(Cl)cc1Cl)c1nonc1N | 100% (inactive)
COC(=O)C(C)n1cnc2sc3c(c2c1=O)CCCC3 (centres undefined) | 102% (inactive)
Cc1cccc(-c2nc(CCNC(=O)c3ccc(Br)o3)cs2)c1 | 69% (inactive)
Cc1ccc(OCCCC(=O)Nc2sc3c(c2C(N)=O)CCC(C)C3)cc1 (centres undefined) | 148% (inactive)
Cc1ccc(CN2CCC(CNc3ncnc4onc(-c5ccc(Cl)cc5)c34)CC2)cc1 | 77% (inactive)

Structure (SMILES) | survival
CSc1cccc(Nc2cc(C(=O)NCCc3ccc(Cl)cc3)c3ccccc3n2)c1 | 120% (inactive)
CC(C)c1ccc(/C=C(\C#N)c2nc(-c3ccc(O)cc3)cs2)cc1 | 0% (active)
CCc1ccccc1NC(=O)Cn1nc(C(F)(F)F)c2c1CCC2 | 74% (inactive)
Cc1ccc(C)c(N2CCN(C(=O)c3cc(C)nc4c3c(C)nn4-c3ccccc3)CC2)c1 | 134% (inactive)
C#CC(C)(CC)NC(=O)Cn1nnc(-c2ccc(OCc3ccccc3C)cc2)n1 (centres undefined) | 143% (inactive)
CCN(CC)C(=O)CSc1nc2cc3c(cc2c(=O)n1CCCC(=O)NCc1ccc(OC)cc1)OCO3 | 82% (inactive)
CC(Sc1nc(-c2ccccc2)c(C#N)c(=O)[nH]1)C(=O)Nc1ccc(F)cc1 (centres undefined) | 91% (inactive)
Cc1ccccc1Nc1c(-c2ccc(Cl)s2)nc2c(C)cccn12 | 69% (inactive)
Cn1c(C(C(=O)NCC2CCCO2)N(C(=O)Cn2nnc3ccccc32)c2ccc3c(c2)OCO3)nc2ccccc21 (centres undefined) | 111% (inactive)
Cc1ccc(Cl)cc1N1CCN(C(=O)c2cc(S(=O)(=O)N3CCCC3)c[nH]2)CC1 | 77% (inactive)
Cc1ccccc1NC(=O)Cn1c(=O)n(CCCC(=O)NCc2ccc3c(c2)OCO3)c(=O)c2ccccc21 | 91% (inactive)
CCOc1ccc(S(=O)(=O)NCC(c2ccco2)S(=O)(=O)c2ccc(F)cc2)cc1 (centres undefined) | 90% (inactive)
O=C(CSc1ncccn1)NCCC1=CCCCC1 | 112% (inactive)
N#Cc1ccc(OC(=O)c2cc(-c3ccc4c(c3)OCCO4)on2)cc1 | 117% (inactive)
COC(=O)c1sc(-c2ccccc2)cc1NC(=O)Nc1ccccc1Cl | 5% (active)
O=C(O)CCNc1ccc(Cl)cn1 | 86% (inactive)
CC1=C(c2ccc(C)c(C)c2)S(=O)(=O)N=C1N1CCC(C(=O)N2CCC(C(N)=O)CC2)CC1 | -4% (active)
CC1=C(C(=O)OC2CCCC2)C(c2cccc(Cl)c2Cl)CC(=O)N1 (centres undefined) | 90% (inactive)
COc1ccc2c(CNCc3cccs3)c(C(=O)O)n(Cc3ccccc3F)c2c1 | 89% (inactive)
COc1ccc(C(=O)Nc2ccccc2C(=O)OCc2cc(=O)n3nc(C4CC4)sc3n2)cc1 | 67% (inactive)
Cc1ccc(NC(=O)C2CCN(C(=O)c3cnn(-c4ccccc4)c3-n3cccc3)CC2)cc1C | 84% (inactive)
COc1cc(NS(=O)(=O)c2cc3c(cc2C)n(C)c(=O)c(=O)n3C)cc(OC)c1 | 54% (inactive)
COc1ccc(NC(=O)c2ccc(NC(=O)CCS(=O)(=O)c3cccs3)cc2)cc1Cl | 81% (inactive)

Structure (SMILES) | survival
COc1ccc(-c2c3c(=O)n(C)c(=O)n(C)c3c3c(-c4ccccc4)nc4ccccc4n23)cc1 | 64% (inactive)
COc1cccc(NC(=O)CSc2nc3c([nH]c4ccccc43)c(=O)n2-c2ccccc2)c1 | 67% (inactive)
CCCCn1c(NCc2cc(Br)ccc2O)nc2ccccc21 | 69% (inactive)
CCOC(=O)c1nnn(C(CC)C(=O)Nc2ccc(F)cc2)c1C(=O)OCC (centres undefined) | 99% (inactive)
Cc1ccc2c(c1)-c1nc(-c3ccc(Cl)cc3)cc(-c3coc4ccccc4c3=O)c1CO2 | 139% (inactive)
CCOc1cccc(C(=O)N(Cc2ccc(C)o2)C2CCS(=O)(=O)C2)c1 (centres undefined) | 90% (inactive)
CONc1nc(NC(C)(C)C)nc(OCC#N)n1 | 102% (inactive)
O=C(COCc1cc(-c2ccc(F)cc2)on1)Nc1cccc(Cl)c1Cl | 64% (inactive)
COc1ccccc1CNC(=O)c1ccc(CN2CC(=O)N3CCCCC3C2=O)cc1 (centres undefined) | 72% (inactive)
Cc1ccccc1NC(=O)c1c(NC(=O)c2ccco2)sc2c1CCC(C(C)(C)C)C2 (centres undefined) | 75% (inactive)
CC1=C(c2ccc(C)cc2)S(=O)(=O)N(Cc2ccc(C(=O)Nc3ccc(F)cc3C)cc2)C1=O | 135% (inactive)
Cc1ccc(CNC(=O)C2CCN(S(=O)(=O)N3CCC(C)CC3)CC2)cc1 | 77% (inactive)
COC(=O)C1=C(C)N(c2ccc(N(C)C)cc2)C(C)=C(C(=O)OC)C1c1ccccc1 | 101% (inactive)
O=C(CCC1CCCC1)N1CCN(C(=O)Cc2ccccc2)CC1 | 94% (inactive)
CCSc1oc(-c2ccc(F)cc2)nc1S(=O)(=O)c1ccc(C)cc1 | 41% (inactive)
CCOc1ccc(-n2c(C)nc3cc(C(=O)NCCC4=CCCCC4)ccc32)cc1 | -6% (active)
CCN(CC)CCN(C(=O)c1ccco1)c1nc2ccc(Cl)cc2s1 | 87% (inactive)
COCCn1c(=S)[nH]c2ccccc2c1=O | 105% (inactive)
CCOC(=O)c1sc2cccc(F)c2c1S(=O)(=O)Nc1ccccc1F | 124% (inactive)
COc1cccc(OCc2nc3ccccc3n2Cc2ccccc2C)c1 | 87% (inactive)
Cc1ccc(OCCn2c(C3CC(=O)N(Cc4ccc(F)cc4)C3)nc3ccccc32)c(C)c1 (centres undefined) | -15% (active)
Cc1ccc(NC(=O)Nc2ccc3nc(N4CCN(C)CC4)cc(C)c3c2)cc1C | 73% (inactive)
CCOC(=O)CSc1nc(-c2ccc(C)cc2C)cc(-c2ccccc2)c1C#N | 63% (inactive)

Structure (SMILES) | survival
CN(Cc1ccccc1)C(=O)CSc1c2c(nc3ccc(Cl)cc13)CCCC2 | 0% (active)
COc1ccc(C)c(N2C(=O)CC(N3CCN(c4ccc(F)cc4)CC3)C2=O)c1 (centres undefined) | 109% (inactive)
COc1cccc(N2CC(NC(=O)c3ccco3)CC2=O)c1 (centres undefined) | 10% (active)
O=C(Nc1cccc2cccnc12)c1cccc2c(Br)cccc12 | 77% (inactive)
Cc1nnc(N2C(=O)c3oc4ccccc4c(=O)c3C2c2ccc(C(C)(C)C)cc2)s1 (centres undefined) | 129% (inactive)
Cc1ccc(C)c(N(C)C(=O)c2cc3c(s2)-c2ccccc2OC3)c1 | -2% (active)
CCN(C(=O)CSc1nc2ccccc2nc1Cc1cccc(OC)c1)c1cccc(C)c1 | -2% (active)
O=C(CN1CCCC1)Nc1nc(-c2ccc3c(c2)CCN3C(=O)C2CC2)cs1 | 116% (inactive)
CCn1ccc2cc(S(=O)(=O)N3CCC(C(=O)NCC(C)c4ccccc4)CC3)ccc21 (centres undefined) | 87% (inactive)
COc1ccc(CNC(=O)c2cc3sccc3n2CC(=O)c2ccccc2)cc1 | 110% (inactive)
CCCCN1C(=O)CN(C2CCCCCC2)C(=O)C1c1ccc(OCC)c(OC)c1 (centres undefined) | 78% (inactive)
CCc1cnc2c(c1SCCC(C)C)c(=O)n(C)c(=O)n2C | 79% (inactive)
CC(C)C(=O)Nc1ccccc1C(=O)OCc1cc(=O)n2nc(C3CC3)sc2n1 | 100% (inactive)
Cc1ccccc1NC(=O)c1c(NC(=O)Cc2ccccc2)sc2c1CCC2 | 48% (inactive)
Nc1nonc1-c1nc2ccccc2n1Cc1cccc(Cl)c1 | 87% (inactive)
O=C(CN1CCC(O)(c2ccccc2)CC1)NC1CCCCC1 | 111% (inactive)
Cc1cccn2c(Nc3ccccc3)c(-c3cccs3)nc12 | 85% (inactive)
Cc1cc(C)cc(NC(=O)Cn2nnc(C(=O)NCc3ccccc3Cl)c2N)c1 | 77% (inactive)
O=C(NCCCN1CCN(c2cccc(Cl)c2)CC1)c1cnn(-c2ccc(F)cc2)c1-n1cccc1 | 0% (active)
CC(Sc1nc(-c2ccccc2)cc(C(F)(F)F)n1)C(=O)N1CCCC1 (centres undefined) | 105% (inactive)
